Source: the supplement of paper PMC12494721
Counter-ions that a name gives are not always drawn.

Key:
Details in all cases: 20 µM; incubation time: 27 h, anaerobic, 37 °C;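 for the amine columns active = adjusted P below 0.05 in both replicates with a change the same way and a mean fold change under 0.8 or over 1.25; inactive = the rest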
[1] = system: Clostridium sporogenes DSM 1664; assay: growth (OD595) fold change vs plate DMSO controls (fold change (ratio)); higher = more growth
Outline: (§1)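 The reported measure is growth: the fold change against the median of DMSO controls on the plate. Absorbance at 595 nm from anaerobic 96-well mGAM cultures grown for 27 h at 37 °C was blank-subtracted, corrected for background with 20 µM compound solutions in water, and converted to OD with a calibration factor of 5. Fold changes above 1.5 appear as NA, and values are the mean of 2 biological replicates.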

Escherichia coli IAI1 [2] = assay: as above
Outline: as §1

[3] = system: Klebsiella aerogenes DSM 30053; assay: as above
Outline: as §1

[4] = system: Ruminococcus gnavus DSM 108212; assay: as above
Outline: as §1

[5] = system: Klebsiella aerogenes DSM 30053; assay: fold change of Histamine concentration vs plate DMSO controls (fold change (ratio)); higher = more amine produced, active = hit call of the paper (significant change in both replicates, either direction)
Outline: (§2)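 Each value is the fold change relative to DMSO-only wells on the same plate. Four gut bacterial strains were grown anaerobically in mGAM at 37 °C for 27 h in 80 µL wells, starting at OD 0.1 before a 1:1 dilution, with compounds at 20 µM final (sweeteners 50 µM). Whole cultures were extracted with cold acetonitrile/methanol containing 0.1% formic acid, centrifuged, and amines were quantified by LC–triple-quadrupole MS (dynamic MRM) against external calibration curves with within-batch drift correction. Values are means of 2 biological replicates.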

[6] = system: Clostridium sporogenes DSM 1664; assay: fold change of Tryptamine concentration vs plate DMSO controls (fold change (ratio)); higher = more amine produced, active = hit call of the paper (significant change in both replicates, either direction)
Outline: as §2

[7] = system: Ruminococcus gnavus DSM 108212; assay: as above
Outline: as §2

Escherichia coli IAI1 [8] = assay: fold change of Putrescine concentration vs plate DMSO controls (fold change (ratio)); higher = more amine produced, active = hit call of the paper (significant change in both replicates, either direction)
Outline: as §2

[9] = system: Klebsiella aerogenes DSM 30053; assay: as above
Outline: as §2

Escherichia coli IAI1 [10] = assay: fold change of Cadaverine concentration vs plate DMSO controls (fold change (ratio)); higher = more amine produced, active = hit call of the paper (significant change in both replicates, either direction)
Outline: as §2

[11] = system: Klebsiella aerogenes DSM 30053; assay: as above
Outline: as §2

[12] = system: Ruminococcus gnavus DSM 108212; assay: fold change of 2-Phenylethylamine concentration vs plate DMSO controls (fold change (ratio)); higher = more amine produced, active = hit call of the paper (significant change in both replicates, either direction)
Outline: as §2

SMILES	growth [1]	growth (Escherichia coli IAI1 [2])	growth [3]	growth [4]	fold change of Histamine concentration [5]	fold change of Tryptamine concentration [6]	fold change of Tryptamine concentration [7]	fold change of Putrescine concentration (Escherichia coli IAI1 [8])	fold change of Putrescine concentration [9]	fold change of Cadaverine concentration (Escherichia coli IAI1 [10])	fold change of Cadaverine concentration [11]	fold change of 2-Phenylethylamine concentration [12]
CC(C)OC(=O)Nc1cccc(Cl)c1	1.05	1.04	1.05	0.957	0.972 (inactive)	0.989 (inactive)	1.02 (inactive)	0.987 (inactive)	0.984 (inactive)	0.927 (inactive)	1.01 (inactive)	1.06 (inactive)
CC(Cc1ccccc1)NCCC(c1ccccc1)c1ccccc1 (stereo not given) [Prenylamine lactate]	1.01	0.997	1	1.45	0.979 (inactive)	0.96 (inactive)	0.913 (inactive)	1.37 (inactive)	0.961 (inactive)	0.657 (active)	0.987 (inactive)	0.983 (inactive)
O=C1CC[C@@]2(O)[C@H]3Cc4ccc(O)c5c4[C@@]2(CCN3CC2CC2)[C@H]1O5 [Naltrexone hydrochloride dihydrate]		0.661	0.69	0.579	1.03 (inactive)		0.934 (inactive)	1.02 (inactive)	1.01 (inactive)	0.995 (inactive)	0.992 (inactive)	0.896 (inactive)
COP(=O)(NC(C)=O)SC (stereo not given)	1.04	0.98	1.02	1.04	1 (inactive)	1.02 (inactive)	1 (inactive)	1.02 (inactive)	1 (inactive)	1.02 (inactive)	0.997 (inactive)	1 (inactive)
CC1(C)C(C=C(Cl)Cl)C1C(=O)OC(C#N)c1cccc(Oc2ccccc2)c1 (mixture of isomers)	1.13	1.01	0.982	1.04	1.02 (inactive)	0.975 (inactive)	1.02 (inactive)	0.971 (inactive)	1.02 (inactive)	0.994 (inactive)	1.01 (inactive)	1 (inactive)
Oc1cc(Cl)ccc1Oc1ccc(Cl)cc1Cl [Triclosan]	0.874	0.0332	0.299	1.21	0.0779 (active)	0.699 (inactive)	0.715 (active)	0.258 (active)	0.248 (active)	1.13 (inactive)	0.828 (inactive)	0.734 (active)
CCN(CC)C(C)C(=O)c1ccccc1 (stereo not given) [Amfepramone hydrochloride]	1.04	1.05	1.02	1.06	0.955 (inactive)	1.03 (inactive)	1.06 (inactive)	1.06 (inactive)	0.982 (inactive)	0.938 (inactive)	1.01 (inactive)	1.06 (inactive)
C=C[C@H]1CN2CC[C@H]1C[C@H]2[C@H](OC(=O)OCC)c1ccnc2ccc(OC)cc12 [Quinine ethyl carbonate]	1.08	1.01	1.01	0.915	0.967 (inactive)	1.01 (inactive)	0.955 (inactive)	1.03 (inactive)	0.985 (inactive)	1.01 (inactive)	0.993 (inactive)	1.03 (inactive)
N#CCNC(=O)c1cnccc1C(F)(F)F	1.08	1	0.999	1.12	1.02 (inactive)	1 (inactive)	1 (inactive)	1.01 (inactive)	1.01 (inactive)	1.03 (inactive)	0.997 (inactive)	0.951 (inactive)
CC[C@H](C)C1O[C@]2(C=C[C@@H]1C)C[C@@H]1C[C@@H](C/C=C(\C)[C@@H](O[C@H]3C[C@H](OC)[C@@H](O[C@H]4C[C@H](OC)[C@H](NC)[C@H](C)O4)[C@H](C)O3)[C@@H](C)/C=C/C=C3\CO[C@@H]4[C@H](O)C(C)=C[C@@H](C(=O)O1)[C@]34O)O2 (stereo not given in full)	0.931	1.08	1.05		0.888 (inactive)	0.823 (inactive)	0.581 (active)	1.05 (inactive)	0.995 (inactive)	1.02 (inactive)	0.995 (inactive)	0.654 (inactive)
CCC1(C)CC(=O)NC(=O)C1 [Bemegride]	1.08	1.06	1.04	0.973	0.98 (inactive)	1.04 (inactive)	1.03 (inactive)	0.985 (inactive)	0.981 (inactive)	0.986 (inactive)	0.991 (inactive)	1.03 (inactive)
CCC(=O)O[C@H]1CC[C@H]2[C@@H]3CCC4=CC(=O)CC[C@]4(C)[C@H]3CC[C@]12C [Testosterone propionate]	1.02	1.01	1.03		1.02 (inactive)	0.993 (inactive)	1.08 (inactive)	0.938 (inactive)	1.02 (inactive)	0.985 (inactive)	1.07 (inactive)	1.23 (inactive)
CC(C)CC(N(C)C)C1(c2ccc(Cl)cc2)CCC1 (stereo not given) [Sibutramine hydrochloride]	0.99	1	1.01	0.908	1.05 (inactive)	0.976 (inactive)	0.985 (inactive)	1.01 (inactive)	0.999 (inactive)	0.984 (inactive)	0.989 (inactive)	1 (inactive)
O=C1C2(Cl)C3(Cl)C4(Cl)C(Cl)(Cl)C5(Cl)C3(Cl)C1(Cl)C5(Cl)C24Cl (stereo not given)	0	1.09	1.04		1.07 (inactive)	0.0206 (active)	0.27 (active)	1.05 (inactive)	1.07 (inactive)	1.14 (inactive)	1.05 (inactive)	0.297 (inactive)
CCOC(=O)c1cncn1[C@H](C)c1ccccc1 [Etomidate]		1.22	0.988	0.931	0.992 (inactive)		1.06 (inactive)	0.985 (inactive)	1.07 (inactive)	0.973 (inactive)	1.07 (inactive)	1.19 (inactive)
O=C1C=C(N(Cc2ccc(Cl)nc2)CC(F)F)CO1	0.968	1.01	0.997	0.923	1.02 (inactive)	1.15 (inactive)	1.1 (inactive)	0.94 (inactive)	1 (inactive)	0.933 (inactive)	1.01 (inactive)	1.15 (inactive)
